Experimental data reported in PubChem BioAssay (Tox21).
Results filed as inconclusive are left out. Unmarked numbers belong to inactive results. Activity calls are given as the source filed them. Calls come from the whole dose curve.

assay: qHTS assay to identify small molecule agonists or antagonists of the thyroid stimulating hormone receptor (TSHR) signaling pathway - wild type cell line counter screen (AID 1259384); conditions: HEK293 wild type, cAMP HTRF counter-screen, active compounds read high; series mostly up to 92.4 µM
Excerpt: U.S. Tox21 Program National Center for Advancing Translational Sciences [NCATS] NIH Chemical Genomics Center [NCGC] U.S. Environmental Protection Agency [EPA] National Institutes of Environmental Health Sciences [NIEHS] National Toxicology Program [NTP] U.S. Food and Drug Administration [FDA] Tox21 Assay Overview: TSHR is the receptor for thyrotropin (thyroid stimulating hormone or TSH), a member of the glycoprotein hormone family. TSH is released by the anterior pituitary gland and is the main regulator of thyroid gland growth and development. Upon binding circulating thyrotropin, a G-protein signal cascade activates adenylyl cyclase and […] cAMP concentration is increased. cAMP is a key second messenger involved extensively in cellular signal transduction pathways associated with the majority of G-protein coupled receptors (GPCRs). The activation of these GPCRs by neurotransmitters, lipids, nucleotides, peptides and hormones results in the activation or the inhibition of plasma membrane-bound adenylate cyclase through heterotrimeric G-proteins. A cell-based TSHR-Hek293 assay can be used to identify TSHR agonists. To eliminate the false positive compounds identified from screening a cell-based TSHR-Hek293 cell line, cAMP assay in a wild type Hek293 cells was used as a counter screening.
Tox21 Assay Protocol Summary: Hek293 cells (wild type) were dispensed at 800 cells/4 uL/well in 1536-well white plates using a Multidrop dispenser. After the assay plates were incubated at a 37 C/5% CO2 incubator for 18 hrs, 23 nL of compounds dissolved in DMSO, positive controls or DMSO only was transferred to the assay plate by a pin tool, followed by 1 ul medium containing Ro20-1724. After 30 min of incubation at room temperature, 2.5 ul/well of cAMP-d2 and 2.5 ul/well of anti-cAMP-cryptate were added respectively into the assay plates using a Flying Reagent Dispenser. The plates were incubated at room temperature for 1 hr. The fluorescence intensity in the plates was measured using an Envision plate reader. Each test compound was measured at 15 concentrations and in triplicates.
% is set by controls: 0 for no effect and ±100 for the full control effect.

Row | Compound | outcome | cAMP activity change
1 | CCCCC(=O)O[C@]1(C(=O)CO)[C@@H](C)C[C@H]2[C@@H]3CCC4=CC(=O)C=C[C@]4(C)[C@@]3(F)[C@@H](O)C[C@@]21C | inactive | 
2 | C[Si]1(C)O[Si](C)(C)O[Si](C)(C)O1 | inactive | 
3 | CC1C2CC(CC2C2CCCC(O)C2)C1(C)C (stereo not given) | inactive | 
4 | COC(OC)(C(=O)c1ccccc1)c1ccccc1 | inactive | 
5 | C=CC(=C)CCCC(C)(C)OC(C)=O | inactive | 
6 | CC(C)c1nnc2ccc(-c3ocnc3-c3cc(F)ccc3F)cn12 | inactive | 
7 | CC1=CC(=O)CC(C)(C)C1(O)/C=C/C(C)=C\C(=O)O (stereo not given) | inactive | 
8 | COc1ccc(CCC(=O)c2c(O)cc(O[C@@H]3O[C@H](CO)[C@@H](O)[C@H](O)[C@H]3O[C@@H]3O[C@@H](C)[C@H](O)[C@@H](O)[C@H]3O)cc2O)cc1O | inactive | 
9 | CN1Cc2cc(C(=O)N3CCC(C4CCNCC4)CC3)ccc2N[C@@H](CC(=O)O)C1=O | inactive | 
10 | N#C/C(=C1\SCC(c2ccccc2Cl)S1)n1ccnc1 (stereo not given) | inactive | 
11 | C[N+]1(C)CCC(=C(c2ccccc2)c2ccccc2)CC1 | inactive | 
12 | COC(=O)CC(=O)C(C)(C)C | inactive | 
13 | C[C@@H]1C[C@H]2[C@@H]3CCC4=CC(=O)C=C[C@]4(C)[C@@]3(F)[C@@H](O)C[C@]2(C)[C@H]1C(=O)CO | inactive | 
14 | CC(C)C(OC(=O)c1ccccc1)C(C)(C)COC(=O)c1ccccc1 (stereo not given) | inactive | 
15 | CCC(C)(C)C1CCC(O)CC1 (stereo not given) | inactive | 
16 | CCCCC(CC)CNCC(CC)CCCC (stereo not given) | inactive | 
17 | CCNC(=O)N1CCN(CCCC(c2ccc(F)cc2)c2ccc(F)cc2)CC1 | inactive | 
18 | Cc1occc1C(=O)Nc1ccc(C(=O)N2CCC(F)(F)/C(=C\C(=O)N3CCC(N4CCCCC4)CC3)c3ccccc32)cc1 | inactive | 
19 | C=CC(C)(O)CCCC(C)CCCC(C)CCCC(C)C (stereo not given) | inactive | 
20 | CCn1nc(C)c2c1C(=O)NCC(c1ccc(O)cc1)=N2 | inactive | 

Row | Compound | outcome | cAMP activity change
21 | CC(=N\O)/C(C)=N/O | inactive | 
22 | O=S(=O)(c1ccccc1)c1ccc(Cl)cc1 | inactive | 
23 | Fc1ccccc1[C@@H](F)COC1CCC(Nc2ncnc3[nH]ncc23)CC1 (stereo not given in full) | inactive | 
24 | CNCCCC1c2ccccc2C=Cc2ccccc21 | inactive | 
25 | O=C(CCC1CCN(Cc2ccccc2)CC1)c1ccc2c(c1)NCCCC2 | inactive | 
26 | CCCCCCCC/C=C\CCCCCCCC(=O)OC | inactive | 
27 | C/C=C/C=C/CCCCCCCO | inactive | 
28 | CC#N | inactive | 
29 | COC(=O)c1cc(S(N)(=O)=O)ccc1OC | inactive | 
30 | CC1=CC(O)CC(C)(C)C1 (stereo not given) | inactive | 
31 | C=CCCCCCCCCCCCCCCCC |  | -0.74% [at 8.39 µM]
32 | O=C(Nc1ccc([N+](=O)[O-])cc1)Nc1ccc([N+](=O)[O-])cc1 | inactive | 
33 | CCCCCC=CCC=CCCCCCCCC(=O)OCC | inactive | 
34 | CCCCC/C(=C\c1ccccc1)CO | inactive | 
35 | COCC(O)CO (stereo not given) | inactive | 
36 | CCc1c2c(nc3ccc(OC(=O)N4CCC(N5CCCCC5)CC4)cc13)-c1cc3c(c(=O)n1C2)COC(=O)[C@]3(O)CC | inactive | 
37 | CCCc1c(OCCCOc2ccc(OCC(=O)O)cc2)ccc(C(C)=O)c1O | inactive | 
38 | CCOC(=O)c1ccccc1OC | inactive | 
39 | Oc1cc(O)c(Cl)cc1Cl | inactive | 
40 | CC(COc1ccc(C(C)(C)C)cc1)OS(=O)OCCCl (stereo not given) | inactive | 
